Laboratory results as given in PubChem BioAssay AID463173 (ICCB-Longwood Screening Facility, Harvard Medical School, 2010).
Screen size: about 52,000 compounds; about 4,300 (8.3%) were called active. No stated cut-off is given here; in the data, active means survival mostly below about 52% (no sharp cut-off); inactive means mostly above about 56%. The full list was thinned out, with actives kept by preference.

Test system: DeltatarO mutant
Test: S. aureus survival, RN4220 and DeltatarO strains – OD600, teichoic acid synthesis inhibitors, primary screen (AID 463173)
Conditions: S. aureus RN4220 wild type/DeltatarO growth, OD600, 18 h, stronger effect = lower value, screened at 18.75 µg/mL (by protocol)

Row | Structure (SMILES) | survival
1 | CC1=CCC2(CO)COC(c3ccccc3O)C1C2 (stereo not given) | 90% (inactive)
2 | CCOc1ccc(NC(=O)c2sc3nc4c(c(-c5ccccc5)c3c2N)C(=O)CC(C)(C)C4)cc1 | 49% (inactive)
3 | CCCCCOC(=O)CSc1nc2sc3c(c2c(=O)n1Cc1ccccc1)CC(C)(CC)OC3 (stereo not given) | 46% (active)
4 | CCNc1nc2c(c(=O)[nH]c(=O)n2C)n1CC(O)COc1ccc(Cl)cc1Cl (stereo not given) | 180% (inactive)
5 | Cc1ccc(NS(=O)(=O)c2ccc3c(c2)CC(=O)N3)cc1Cl | 47% (active)
6 | COc1ccc2c(c1)c1c(c(=O)n(-c3cc(Cl)ccc3C)c(=O)n1CC(=O)N1CCCC1)n2C | 83% (inactive)
7 | CC(C)c1ccc(NC(=O)CSc2ncnc3c2sc2ccccc23)cc1 | 70% (inactive)
8 | Cc1cccc(NC(=O)c2cc(-c3ccc4c(c3)OCCO4)on2)c1 | 69% (inactive)
9 | COc1ccc(NC(=O)c2sc3nc(C)c(C(=O)Nc4ccc(Cl)cc4)c(-c4ccc(Br)cc4)c3c2N)cc1 | 57% (inactive)
10 | Cc1ccc(-n2ncc(C(=O)NCCCN3CCN(C)CC3)c2C2CCN(C(=O)OC(C)(C)C)CC2)cc1 | 96% (inactive)
11 | COc1ccccc1NC(=O)C1=C(C)Nc2nnnn2C1c1cc(Br)c(O)c(OC)c1 (stereo not given) | 55% (active)
12 | Cc1ccc(N(CC(=O)NC2CCCC2)C(=O)c2ccc(N3CCCC3)nc2)cc1 | 89% (inactive)
13 | Cc1ccc2onc(CC(=O)N3CCN(c4ccc(F)cc4)CC3)c2c1 | 41% (active)
14 | O=C(Nc1ccc(Cl)cc1)c1ccc2oc(=O)n(Cc3ccccc3)c2c1 | 67% (inactive)
15 | CCOc1ccc(NC(=O)CSc2ncc3c(n2)-c2ccccc2N(Cc2ccccc2C)S3(=O)=O)cc1 | 91% (inactive)
16 | CCCNC(=O)c1cnc2sc(N3CCCCC3)nn2c1=O | 99% (inactive)
17 | Cc1cccc(N(CC(=O)N(C)Cc2ccccc2)S(=O)(=O)c2ccccc2)c1C | 47% (inactive)
18 | O=C(CSc1ccc(-c2ccccn2)nn1)Nc1ccc(F)cc1F | 38% (inactive)
19 | CCOC(=O)c1cnn(Cc2ccccc2)c1N | 79% (inactive)
20 | CCCCN(CC)c1nc(-c2ccccc2F)nc2ccccc12 | 94% (inactive)
21 | COc1ccc(Br)c(C(=O)Nc2cc3c(cc2N2CCOCC2)n(C)c(=O)n3C)c1 | 82% (inactive)
22 | CCOC(=O)C1CCCN(c2c(C(=O)c3ccc(OCC)cc3)cnc3ccccc23)C1 (stereo not given) | -3% (active)
23 | C=Cc1ccc(CN2C(=O)N(c3cccc(Cl)c3)S(=O)(=O)c3ccccc32)cc1 | 64% (inactive)
24 | COc1ccccc1NC(=O)CN(c1cc(C)cc(C)c1)S(=O)(=O)c1c(C)[nH]c(=O)[nH]c1=O | 118% (inactive)
25 | COCC(=O)NCc1ccc2c(c1)OCO2 | 104% (inactive)

Row | Structure (SMILES) | survival
26 | COc1cc2c(=O)c(S(=O)(=O)c3ccc(F)cc3)cn(Cc3ccccc3C)c2cc1OC | 55% (inactive)
27 | O=C(c1ccco1)n1nc(-c2ccc(Cl)cc2)nc1NCc1ccc(F)cc1 | 80% (inactive)
28 | Cc1ccc(OCc2ccc(-c3nc(C#N)c(NCc4ccccc4Cl)o3)o2)cc1 | 100% (inactive)
29 | Cc1ccc(S(=O)Cc2ccc(C(=O)NCc3ccc(OC(C)C)cc3)o2)cc1 (stereo not given) | 51% (inactive)
30 | Cc1ccc(Nc2cc(C(=O)NCc3cccs3)c3ccccc3n2)c(C)c1 | 72% (inactive)
31 | c1ccc(-c2noc(-c3cccnc3NCc3ccco3)n2)cc1 | 60% (active)
32 | Cc1ccc(S(=O)(=O)Nc2cccc(-c3ccc(N4CCC(C)CC4)nn3)c2)s1 | -1% (active)
33 | Cc1ccc(C2=NN(CC(=O)NCCC(C)C)C(=O)CC2)cc1 | 37% (active)
34 | O=[N+]([O-])c1ccc(O)c(-c2ccnc3cc(-c4ccccc4)nn23)c1 | 20% (active)
35 | Cc1ccc(C(=O)NCC(c2cccs2)S(=O)(=O)c2cccs2)cc1C (stereo not given) | 78% (inactive)
36 | CC(=O)c1cccc(NC(=O)CCS(=O)(=O)c2ccc(Br)s2)c1 | 43% (active)
37 | Cc1cccc(NC(=O)NCCOCCn2c(=O)oc3ccccc32)c1C | 99% (inactive)
38 | COCCNC(=O)CSc1nc2cc3c(cc2c(=O)n1CCCC(=O)NCc1ccc(OC)cc1)OCO3 | 84% (inactive)
39 | COc1ccccc1-c1cc2nc(C)c(CCC(=O)Nc3ccc(Br)c(C)c3)c(C)n2n1 | 67% (inactive)
40 | CCn1c(C(=O)NCc2ccc(F)cc2)cc2oc3ccccc3c21 | 89% (inactive)
41 | Cc1nc2c(-c3ccccc3)c(C)nn2c(C)c1CCC(=O)NCc1ccc(F)cc1 | 94% (inactive)
42 | Cc1ccc(/C=C/c2onc(C)c2S(=O)(=O)N2CCC(C(=O)NCc3ccc(Cl)cc3)CC2)cc1 | 93% (inactive)
43 | O=S(=O)(NCCS(=O)(=O)N1CCN(c2ccccc2)CC1)c1ccccc1 | 81% (inactive)
44 | CC1=NN(C(=O)c2ccccc2)C(C)(O)C1(C)C (stereo not given) | 98% (inactive)
45 | O=C(Nc1ccc(O)c(-c2nc3ccccc3o2)c1)c1ccco1 | 71% (inactive)
46 | CCc1cccc(NC(=O)c2c(N3CCCC3=O)c3cc(C)ccc3n2C)c1 | 74% (inactive)
47 | CCSc1nnc(NC(=O)c2cc(=O)c3cc(C)ccc3o2)s1 | 86% (inactive)
48 | Cc1nc2cccnc2n1C1CCN(C(=O)Nc2ccc(Cl)cc2)CC1 | 81% (inactive)
49 | Cc1nn(-c2ccccc2)c(-n2cccc2)c1C(=O)NCCCN1CCN(c2ccccc2F)CC1 | 63% (inactive)
50 | Cc1ccc2oc(-c3ccc(C)c(NC(=O)/C=C/c4ccco4)c3)nc2c1 | 58% (inactive)

Row | Structure (SMILES) | survival
51 | CCn1c2ccccc2c2cc(CN3CCN(Cc4ccc(OC)c(OC)c4)CC3)ccc21 | 17% (active)
52 | CCOc1ccc(-n2c(SCC(=O)N3CCOCC3)nc3c([nH]c4ccccc43)c2=O)cc1 | 0% (active)
53 | O=c1c2c3c(sc2nnn1Cc1ccc(Br)cc1)CCCC3 | 37% (active)
54 | CCS(=O)(=O)c1ncc(Cl)c(C(=O)N(Cc2ccccc2)c2ccc(OC)cc2)n1 | 36% (active)
55 | Cc1cc2c(cc3c(SCc4cccc(F)c4)nnc(C)n32)o1 | 68% (inactive)
56 | O=C(Nc1ccc(F)c(F)c1)C(c1ccccc1)N1Cc2ccccc2C1=O (stereo not given) | 102% (inactive)
57 | COc1ccc(OC)c(CCNc2ncnc3onc(-c4ccc(Cl)cc4)c23)c1 | 94% (inactive)
58 | CC(C)Cn1c(-c2ccc(S(=O)(=O)N3CCOCC3)cc2)csc1=Nc1cc(Cl)ccc1Cl | 82% (inactive)
59 | Cc1cc(-c2nc3ncccc3o2)ccc1NC(=O)COc1cc(C)c(Cl)c(C)c1 | 65% (inactive)
60 | Cc1cc(NC(=O)CC(C)C)no1 | 69% (inactive)
61 | O=C(CN1C(=O)COc2ccc(S(=O)(=O)N3CCCCCC3)cc21)Nc1cccc(Cl)c1 | 60% (inactive)
62 | CN(Cc1ccccc1)c1nc2c(S(=O)(=O)c3ccccc3)nnn2c2ccsc12 | 70% (inactive)
63 | CCCNC(=O)N1CCCN(S(=O)(=O)c2ccc3c(ccn3CC)c2)CC1 | 79% (inactive)
64 | COc1ccc2nc(N(Cc3cccnc3)C(=O)c3ccco3)sc2c1 | 101% (inactive)
65 | CCOC(=O)c1ccccc1NC(=O)CN1CCCN(Cc2cccc(Cl)c2)S1(=O)=O | 101% (inactive)
66 | CCOC(=O)CCCN1C(=O)CCn2nc(-c3cn(C)c4ccccc34)cc21 | 69% (inactive)
67 | CCCSc1ncc(Cl)c(C(=O)N(Cc2ccc(Cl)cc2)Cc2ccco2)n1 | 39% (active)
68 | Cc1c(NC(=O)c2cc(-c3ccc(Cl)cc3)on2)c(=O)n(-c2ccccc2)n1C | 121% (inactive)
69 | Cc1cc2ncn(CCCCOc3ccccc3)c2cc1C | -4% (active)
70 | COc1cccc(OCc2nc3ccccc3n2CCOc2ccccc2C)c1 | 38% (active)
71 | O=C(CSc1nc(-c2ccccc2)no1)N1CCCCC1 | 39% (active)
72 | CC1CCN(c2nc3ccccc3nc2C(F)(F)F)CC1 | 75% (inactive)
73 | Oc1c(C(c2ccccc2Cl)N2CCCC2)sc2nc(-c3ccco3)nn12 (stereo not given) | 83% (inactive)
74 | COc1ccc(-c2csc(=Nc3ccccc3)n2CCO)cc1F | 58% (inactive)
75 | O=C1OC(Nc2ccccc2C(F)(F)F)c2ccccc21 (stereo not given) | 45% (inactive)

Row | Structure (SMILES) | survival
76 | CCCCN(CC)C(=O)CSc1nc2n[nH]c(C)c2c(=N)n1-c1cccc(OC)c1 | 109% (inactive)
77 | COc1ccc(NC(=O)c2coc(C)c2)cc1 | 82% (inactive)
78 | CN(C(=O)c1nn(C)c2c1CS(=O)(=O)c1ccccc1-2)c1cccc(Cl)c1 | 64% (inactive)
79 | CCOc1cc2[nH]c(=O)n(CCCC(=O)N3CCN(c4cccc(Cl)c4)CC3)c(=O)c2cc1OCC | 81% (inactive)
80 | COc1ccc(OC)c(-c2cc(C(=O)NCc3ccc(Cl)cc3)no2)c1 | 47% (inactive)
81 | COC(=O)c1c(NC(=O)CCCOc2cccc(C)c2)sc2c1C(C(=O)OC)CC2 (stereo not given) | 0% (active)
82 | CCOC(=O)CSc1nc2cc3c(cc2c(=O)n1CCCC(=O)NCc1ccc2c(c1)OCO2)OCO3 | 83% (inactive)
83 | CC(=O)Nc1nc(SCc2ccccc2Cl)n[nH]1 | 91% (inactive)
84 | CCOc1ccc(Oc2nc(NC)nc(N3CCOCC3)n2)nn1 | 99% (inactive)
85 | O=C(COC(=O)c1ccco1)Nc1cccc2ccccc12 | 97% (inactive)
86 | COc1ccc(NC(=O)c2ccco2)cc1NC(=O)COc1ccccc1 | 45% (active)
87 | CC(C)CCNC(=O)C1CCN(C(=O)c2cc3sccc3n2Cc2ccc(Cl)cc2)CC1 | 40% (active)
88 | CC(=O)N1c2ccc(S(=O)(=O)NCCC(=O)Nc3ccc(Br)c(C)c3)cc2CC1C (stereo not given) | 90% (inactive)
89 | Cc1nc(SCC(=O)Nc2ccccc2C)cc(-c2ccccc2)n1 | 53% (inactive)
90 | Cc1ccc2oc(=O)n(CCNC(=O)Nc3ccc(C)c(F)c3)c2c1 | 108% (inactive)
91 | COc1ccc(/C=C/C(=O)N2CCC(c3nc4ccccc4o3)CC2)cc1OC | 86% (inactive)
92 | COc1ccccc1N1CCN(C(=O)COc2ccccc2C#N)CC1 | 81% (inactive)
93 | O=S(=O)(c1ccccc1)c1nnn2c1nc(NC1CCCCCC1)c1sccc12 | 72% (inactive)
94 | CCOc1ccc(NC(=O)c2c(NC(=O)c3ccncc3)sc3c2CCC(C(C)(C)C)C3)cc1 (stereo not given) | 113% (inactive)
95 | C=CCc1ccccc1OCCSc1nc(-c2ccccc2F)nc2cc(=O)[nH]n12 | 99% (inactive)
96 | COc1ccc(NC(=O)c2cc(-c3ccccc3O)no2)cc1 | 69% (inactive)
97 | CCc1nc2ccc(C(=O)NCCc3ccc(SC)cc3)cc2nc1CC | 76% (inactive)
98 | COc1ccc(C(=O)COC(=O)c2cc(-c3ccccc3)nc3c(C)cccc23)cc1 | 64% (inactive)
99 | Cc1ccccc1OCC(=O)Nc1ccc2nc(SCc3ccccc3)sc2c1 | 88% (inactive)
100 | NC(=O)CN1c2cccc3cccc(c23)S1(=O)=O | 104% (inactive)
